Reference: PubChem BioAssay
Calls of active or inactive are those of the source. Unless noted, the rule behind the calls is not given here.

Assays:
[1] = tested on: Wnt5a (protein binding on small-molecule microarray); test: small molecules binding Wnt5a protein – biophysical, small-molecule microarray, 635/667 nm fluorescence, primary screen (AID 1142); conditions: 635 nm fluorescence, higher = more signal;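 note: fluorescence read at 667 nm with signal to noise per printed feature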
[2] = ATP-based viability of Huh7 replicon cells – cell-based, CellTiter-Glo luminescence, basal, 48 h, cytotoxicity control for HCV replication inhibitor project, primary screen (AID 1143); conditions: higher = more signal, called active from +8 up or from −8 down;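 note: Huh7 hepatoma cells carrying a hepatitis C replication reporter with no stimulus; test concentration not given here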
[3] = Pseudomonas biofilm growth suppression – PAO1 strain, BacTiter-Glo luminescence, LB-PBS, primary screen (AID 1144); conditions: P. aeruginosa PAO1 biofilm, 12 h, higher = more signal
[4] = basal CRE-LacZ reporter activity in PC12 – cell-based, unstimulated, primary screen (AID 1145); conditions: no forskolin, luminescence, 4.5 h, higher = more signal, called active from +8 up or from −8 down
[5] = forskolin-driven CRE-LacZ activity in PC12 – cell-based, CRE-LacZ reporter, forskolin-stimulated, primary screen (AID 1146); conditions: luminescence, 4.5 h, higher = more signal, called active from +8 up or from −8 down;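 note: PC12 cells with 6xCRE LacZ reporter stimulated by forskolin 10 µM; beta-galactosidase reporter signal reflecting CREB driven transcription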
[6] = molecular target: Streptavidin (Streptomyces avidinii) (UniProt P22629); test: compounds binding control protein streptavidin – biophysical, small-molecule microarray, 635/667 nm fluorescence, artefact control for SMM compound annotation, primary screen (AID 1147); conditions: higher = more signal;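 note: signal reflects streptavidin binding to arrayed compounds as a control protein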
[7] = probe aInhba binding on compound microarray – biochemical, small-molecule microarray, 635/667 nm fluorescence, primary screen (AID 1148); conditions: higher = more signal;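 note: score merges 667nm spot fluorescence with signal-to-noise for antibody binding to printed compounds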
Torsin-1A (Homo sapiens) [8] = molecular target: Torsin-1A (Homo sapiens) (UniProt O14656); test: TOR1A wild-type binding on microarray – cell lysate, small-molecule microarray, lysate, 635/667 nm, primary screen (AID 1149); conditions: COS7 hTOR1A-WT lysate, 635 nm fluorescence, higher = more signal
Torsin-1A (Homo sapiens) [9] = molecular target: Torsin-1A (Homo sapiens) (UniProt O14656); test: torsin A mutant lysate binding on microarrays – cell lysate, small-molecule microarray, COS7 lysate, 635/667 nm fluorescence, primary screen (AID 1150); conditions: COS7 hTOR1A mutant lysate, 635 nm fluorescence, higher = more signal;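 note: score pools 667 nm emission and signal to noise measuring lysate protein binding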
[10] = tested on: Sonic hedgehog protein (Shh); test: Sonic hedgehog microarray binding compounds – biochemical, small-molecule microarray, 635/667 nm fluorescence, primary screen (AID 1151); conditions: 635 nm fluorescence, higher = more signal;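 note: Shh protein binding to compounds spotted on small-molecule microarray slides; score combines spot fluorescence intensity with signal-to-noise across triplicate slides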
[11] = optical density shifts of acrAB sulA E. coli – strain DRC41, OD650, 48 h, E. coli filamentation inducer project, primary screen (AID 1152); conditions: higher = more signal, called active from +8 up or from −8 down;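 note: E. coli MC1000 strain DRC41 lacking acrAB efflux pump and sulA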
[12] = probe aLefty1 binding on compound microarray – biochemical, small-molecule microarray, 635/667 nm fluorescence, primary screen (AID 1153); conditions: higher = more signal;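 note: score merges spot fluorescence with signal-to-noise ratio from the scanned slide images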
[13] = plasmodial surface anion channel blockers, osmotic lysis – cell-based, P. falciparum Indochina, OD700, 1 h, primary screen (AID 1154); conditions: P. falciparum Indochina infected RBC osmotic lysis, higher = more signal, called active from +8 up or from −8 down
[14] = plasmodial surface anion channel blockers, osmotic lysis – cell-based, P. falciparum Indochina, OD700, 2 h, primary screen (AID 1155);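 note: lysis reports solute entry through the parasite surface anion channel PSAC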; conditions: P. falciparum Indochina infected erythrocytes, higher = more signal, called active from +8 up or from −8 down
[15] = changes in parasitized red cell lysis, either direction – P. falciparum Indochina, OD700, 3 h, PSAC antagonist project, primary screen (AID 1156); conditions: P. falciparum-infected erythrocytes, osmotic lysis, higher = more signal, called active from +8 up or from −8 down
[16] = plasmodial surface anion channel blockers, osmotic lysis – cell-based, P. falciparum Indochina, OD700, 18 h, primary screen (AID 1157); conditions: P. falciparum Indochina infected erythrocytes, osmotic lysis OD700, 18 h; higher = more signal, called active from +8 up or from −8 down
[17] = S6 kinase pathway phospho-S6 level changes – cell-based, A549, cytoblot, luminescence, serum-stimulated, primary screen (AID 1158); conditions: 5 h, higher = more signal;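 note: serum-stimulated A549 lung adenocarcinoma cells; signal is phosphorylated S6 detected by cytoblot immunostaining with HRP secondary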
[18] = molecular target: NADPH oxidase 2 (Homo sapiens) (UniProt P04839); test: compounds shifting NOX2 Amplex Red fluorescence – cell-based, HEK293-NOX2, PMA-stimulated, NOX inhibitor project, primary screen (AID 1159); conditions: 45 min, higher = more signal, called active from +8 up or from −8 down; note: test concentration not given here
[19] = molecular target: NADPH oxidase 4 (Homo sapiens) (UniProt Q9NPH5); test: compounds shifting NOX4 Amplex Red fluorescence – cell-based, HEK293-NOX4, tetracycline-induced, NOX inhibitor project, primary screen (AID 1160); conditions: HEK293-NOX4, Amplex Red H2O2 fluorescence, 45 min; higher = more signal, called active from +8 up or from −8 down
[20] = molecular target: NADPH oxidase 5 (Homo sapiens) (UniProt Q96PH1); test: compounds shifting NOX5 Amplex Red fluorescence – cell-based, HEK293-NOX5, NOX inhibitor project, primary screen (AID 1161); conditions: HEK293-NOX5, ionomycin, 45 min, higher = more signal
Sequence of NADPH oxidase 5 (Homo sapiens) (Q96PH1 whole entry, looked up): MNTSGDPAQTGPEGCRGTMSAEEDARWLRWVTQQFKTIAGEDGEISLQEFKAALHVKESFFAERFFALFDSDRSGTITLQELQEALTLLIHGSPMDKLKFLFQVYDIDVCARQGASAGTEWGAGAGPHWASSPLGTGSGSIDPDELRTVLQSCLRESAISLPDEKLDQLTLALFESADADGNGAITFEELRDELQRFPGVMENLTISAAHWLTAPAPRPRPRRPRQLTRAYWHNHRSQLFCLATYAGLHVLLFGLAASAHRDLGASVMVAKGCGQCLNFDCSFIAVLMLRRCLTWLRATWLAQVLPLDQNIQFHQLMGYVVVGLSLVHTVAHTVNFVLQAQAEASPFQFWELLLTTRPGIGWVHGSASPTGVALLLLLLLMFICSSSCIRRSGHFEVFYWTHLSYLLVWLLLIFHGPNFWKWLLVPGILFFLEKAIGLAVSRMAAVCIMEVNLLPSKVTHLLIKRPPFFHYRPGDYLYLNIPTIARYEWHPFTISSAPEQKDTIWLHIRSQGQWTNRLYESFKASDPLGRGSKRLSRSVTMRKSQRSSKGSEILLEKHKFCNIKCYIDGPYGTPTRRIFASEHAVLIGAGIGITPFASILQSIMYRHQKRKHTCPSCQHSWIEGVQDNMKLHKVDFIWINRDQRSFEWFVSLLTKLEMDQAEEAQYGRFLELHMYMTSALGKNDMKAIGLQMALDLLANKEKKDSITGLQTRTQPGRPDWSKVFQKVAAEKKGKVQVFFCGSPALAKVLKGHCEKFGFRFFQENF

Sequence of NADPH oxidase 4 (Homo sapiens) (Q9NPH5 whole entry, looked up): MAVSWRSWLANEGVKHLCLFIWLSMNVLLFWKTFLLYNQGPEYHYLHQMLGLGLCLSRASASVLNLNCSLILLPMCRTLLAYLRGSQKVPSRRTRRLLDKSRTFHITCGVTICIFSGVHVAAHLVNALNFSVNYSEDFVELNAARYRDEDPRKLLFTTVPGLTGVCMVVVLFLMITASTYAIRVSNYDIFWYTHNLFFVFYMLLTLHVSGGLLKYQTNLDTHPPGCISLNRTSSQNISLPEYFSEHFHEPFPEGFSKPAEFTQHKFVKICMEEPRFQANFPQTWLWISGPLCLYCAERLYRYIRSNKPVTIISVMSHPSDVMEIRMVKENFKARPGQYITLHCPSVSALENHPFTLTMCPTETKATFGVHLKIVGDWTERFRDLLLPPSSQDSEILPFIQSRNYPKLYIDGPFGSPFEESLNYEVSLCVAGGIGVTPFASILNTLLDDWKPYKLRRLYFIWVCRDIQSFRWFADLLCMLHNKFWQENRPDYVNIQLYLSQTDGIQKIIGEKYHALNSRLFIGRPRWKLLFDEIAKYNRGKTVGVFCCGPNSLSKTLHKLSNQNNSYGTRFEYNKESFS
Sequence of Torsin-1A (Homo sapiens) (O14656 whole entry, looked up): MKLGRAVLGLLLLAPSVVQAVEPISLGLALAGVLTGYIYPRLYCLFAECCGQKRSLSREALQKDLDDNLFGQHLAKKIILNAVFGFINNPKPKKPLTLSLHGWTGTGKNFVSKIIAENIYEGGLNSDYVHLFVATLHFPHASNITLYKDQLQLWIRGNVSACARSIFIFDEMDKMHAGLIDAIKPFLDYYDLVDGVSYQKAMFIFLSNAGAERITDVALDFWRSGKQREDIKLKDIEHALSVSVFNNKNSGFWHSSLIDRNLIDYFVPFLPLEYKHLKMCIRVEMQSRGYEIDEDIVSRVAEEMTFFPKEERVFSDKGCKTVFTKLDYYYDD
Sequence of NADPH oxidase 2 (Homo sapiens) (P04839 whole entry, looked up): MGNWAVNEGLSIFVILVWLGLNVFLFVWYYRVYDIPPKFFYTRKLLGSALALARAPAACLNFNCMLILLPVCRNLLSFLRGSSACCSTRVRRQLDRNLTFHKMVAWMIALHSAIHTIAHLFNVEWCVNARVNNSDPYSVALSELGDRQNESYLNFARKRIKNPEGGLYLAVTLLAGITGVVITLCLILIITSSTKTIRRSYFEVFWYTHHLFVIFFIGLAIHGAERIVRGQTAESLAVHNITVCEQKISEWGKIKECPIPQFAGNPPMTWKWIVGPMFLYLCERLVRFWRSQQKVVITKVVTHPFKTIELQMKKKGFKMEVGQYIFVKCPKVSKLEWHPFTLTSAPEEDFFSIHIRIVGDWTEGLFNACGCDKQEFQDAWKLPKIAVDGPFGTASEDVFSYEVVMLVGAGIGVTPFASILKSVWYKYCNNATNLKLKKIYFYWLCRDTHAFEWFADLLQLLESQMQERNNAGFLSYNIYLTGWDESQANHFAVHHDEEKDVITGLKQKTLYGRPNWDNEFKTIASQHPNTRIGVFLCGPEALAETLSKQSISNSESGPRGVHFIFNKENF
Sequence of Streptavidin (Streptomyces avidinii) (P22629 whole entry, looked up): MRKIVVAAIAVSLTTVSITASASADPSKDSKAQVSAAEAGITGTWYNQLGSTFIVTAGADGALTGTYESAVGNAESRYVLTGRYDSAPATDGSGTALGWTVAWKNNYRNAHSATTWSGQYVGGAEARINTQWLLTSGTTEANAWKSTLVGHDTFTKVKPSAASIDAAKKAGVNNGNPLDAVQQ

In the case of `CC(C)(C)N1C(=O)[C@H]2[C@H]3[C@H](O)C=CC(=O)[C@@H]3CC[C@H]2C1=O`, the composite z-score [1] is reported as 0.307, the z-score [2] is reported as 0.536 (inactive) and the z-score [3] is reported as 0.0768 (inactive). The z-score [4] was 1.06 (inactive), the z-score [5] was -0.0003 (inactive) and the composite z-score [6] was 0.4. It also gave a composite z-score [7] of -0.128, a composite z-score (Torsin-1A (Homo sapiens) [8]) of 0.281 and a composite z-score (Torsin-1A (Homo sapiens) [9]) of 0.252. The composite z-score [10] was 0.521, the z-score [11] was -0.0926 (inactive) and the composite z-score [12] was -0.286. For the same compound, the z-score [13] was -0.007 (inactive), the z-score [14] was -0.566 (inactive) and the z-score [15] was -0.562 (inactive). The z-score [16] was -0.43 (inactive), the z-score [17] was 0.0787 and the z-score [18] was 0.497 (inactive). The z-score [19] was -1.67 (inactive) and the z-score [20] was -0.47.

In the case of `CC(C)=CCCC(C)=CCON=C1C[C@@H](O)[C@@H](O)[C@@H]2[C@@H]3C(=O)N(C(C)(C)C)C(=O)[C@@H]3CC[C@H]12`, the composite z-score [1] is reported as 0.158, the z-score [2] is reported as 0.232 (inactive) and the z-score [3] is reported as -0.625 (inactive). For the same compound, the z-score [4] was 0.7 (inactive), the z-score [5] was 0.871 (inactive) and the composite z-score [6] was 0.0957. The composite z-score [7] was 0.0442, the composite z-score (Torsin-1A (Homo sapiens) [8]) was 0.366 and the composite z-score (Torsin-1A (Homo sapiens) [9]) was 0.987. The composite z-score [10] was 0.435, the z-score [11] was 0.367 (inactive) and the composite z-score [12] was -0.0603. The z-score [13] was -0.22 (inactive), the z-score [14] was 0.28 (inactive) and the z-score [15] was -0.921 (inactive). The z-score [16] was -0.138 (inactive), the z-score [17] was -0.443 and the z-score [18] was 0.799 (inactive). For the same compound, the z-score [19] was 0.427 (inactive) and the z-score [20] was 0.0706.

In the case of `CC(C)CON=C1C[C@@H](O)[C@@H](O)[C@@H]2[C@@H]3C(=O)N(Cc4ccc5c(c4)OCO5)C(=O)[C@@H]3CC[C@H]12`, the composite z-score [1] is reported as 0.365, the z-score [2] is reported as -0.365 (inactive) and the z-score [3] is reported as 1.01 (inactive). For the same compound, the z-score [4] was 0.242 (inactive), the z-score [5] was 0.201 (inactive) and the composite z-score [6] was 1.23. For the same compound, the composite z-score [7] was -0.0589, the composite z-score (Torsin-1A (Homo sapiens) [8]) was 0.217 and the composite z-score (Torsin-1A (Homo sapiens) [9]) was 0.739. The composite z-score [10] was 1.45, the z-score [11] was -0.135 (inactive) and the composite z-score [12] was -0.198. The z-score [13] was 1.22 (inactive), the z-score [14] was 0.32 (inactive) and the z-score [15] was 0.337 (inactive). The z-score [16] was 0.108 (inactive), the z-score [17] was -0.27 and the z-score [18] was -0.378 (inactive). For the same compound, the z-score [19] was 1.02 (inactive) and the z-score [20] was -0.146.

For `COc1ccc(O[C@H]2C=C[C@@H](c3ccccc3)O[C@@H]2CON=C(C)CCC(=O)OC[C@H]2O[C@H](c3ccccc3)C=C[C@@H]2Oc2ccc(OC)cc2)cc1`, the composite z-score [1] was -0.874, the z-score [2] was -0.461 (inactive) and the z-score [3] was 0.107 (inactive). For the same compound, the z-score [4] was -0.887 (inactive), the z-score [5] was 0.593 (inactive) and the composite z-score [6] was 0.204. For the same compound, the composite z-score [7] was -0.0136, the composite z-score (Torsin-1A (Homo sapiens) [8]) was -2.42 and the composite z-score (Torsin-1A (Homo sapiens) [9]) was -1.43. The composite z-score [10] was 2.02, the z-score [11] was 0.274 (inactive) and the composite z-score [12] was 0.64. For the same compound, the z-score [13] was 0.99 (inactive), the z-score [14] was 0.328 (inactive) and the z-score [15] was 0.104 (inactive). For the same compound, the z-score [16] was 0.464 (inactive), the z-score [17] was -0.661 and the z-score [18] was -0.2 (inactive). The z-score [19] was 0.988 (inactive) and the z-score [20] was -0.925.
